# Measured values: PubChem BioAssay (NCATS)
# Inconclusive results are not listed. Values without a mark were called inactive. Calls of active or inactive are those of the source. The call rests on the fitted dose curve; in most records, active means well fitted inhibition curve with a large enough effect; inconclusive means small, poorly fitted or top-dose-only effect; inactive means flat fitted curve, though single readings scatter.
# Key:
# [1] = system: CRL-7250; experiment: Cytotoxic Profiling of Annotated Libraries Using Quantitative High-Throughput Screening (AID 1296008); details: Five cell lines viability, CellTiter-Glo ATP luminescence, 48-72 h; max response: stronger effect = lower value; further: potency means the concentration at half of the fitted maximal effect; on max response: on the % scale 0 is the no-effect control and ±100 the full control effect
# Outline: (§1)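 Compounds were pin-transferred onto cells and incubated 48 or 72 hr at 37 degree Celsius, 95% humidity. CellTiter-Glo was added, plates sat 10 min at room temperature, then ATP-coupled luminescence was imaged as the viability read-out.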
# [2] = system: HEK293; experiment: as above; details: Five cell lines viability, CellTiter-Glo ATP luminescence, 48-72 h; max response: stronger effect = lower value
# Outline: as §1
# [3] = system: HaCat; experiment: as above; details: Five cell lines viability, CellTiter-Glo ATP luminescence, 48-72 h; max response: stronger effect = lower value
# Outline: as §1
# [4] = system: KB-3-1; experiment: as above; details: Five cell lines viability, CellTiter-Glo ATP luminescence, 48-72 h; max response: stronger effect = lower value
# Outline: as §1
# [5] = system: NIH3T3; experiment: as above; details: Five cell lines viability, CellTiter-Glo ATP luminescence, 48-72 h; max response: stronger effect = lower value
# Outline: as §1
# [6] = system: HACAT; experiment: qHTS assay to identify novel small-molecules to repurpose for Merkel cell carcinoma treatment (AID 1296009); details: MCC and control cell lines, CellTiter-Glo viability, 72 h; at 44.8 µM (top of the series) unless noted
# Outline: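 qHTS format: cells treated with library compounds in DMSO across 8 (NPC) or 11 (MIPE) concentrations. Readout after 72 hr at 37 degree celsius was CellTiter-Glo luminescence.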
# Further: nearly all actives have a fitted effect of over 60% in size.
Compound,max response [1],max response [2],outcome [3],max response [4],max response [5],outcome [6],outcome [1],outcome [4],outcome [5],Potency [2]
C=CC(C)(CC/C=C(\C)C(=O)OC[C@H]1O[C@@H](OC(C)(C=C)CC/C=C(\C)C(=O)O[C@H]2[C@H](O)[C@@H](O)[C@H](OC(C)(C=C)CC/C=C(\C)C(=O)O)O[C@@H]2CO)[C@H](O)[C@@H](O)[C@@H]1O)O[C@@H]1O[C@H](CO)[C@@H](O)[C@H](O)[C@H]1O (stereo partly drawn),-2.1%,-7.01%,inactive,3.96%,-1.72%,inactive [at 9.27 µM],,,,
CC(O)C/C=C/C=C/C(=O)OC1C=C2COC(=O)C2(O)C2(C)CCCC(C)(C)C12 (stereo not drawn),,-13.6%,inactive,5.12%,-2.82%,inactive,inactive,,,
C/C=C/C=C/C(O)=C1/C(=O)[C@]2(C)C(=O)[C@@](C)(O)[C@H]1[C@H]([C@@]1(C)OC(=O)C(C)=C1O)[C@H]2C(=O)CC/C=C/C,,-3.93%,inactive,,,inactive [at 17.4 µM],inactive,inactive,inactive,
CC1(C)CC=C(C#Cc2ccccc2)c2cc(/C=C/c3ccc(C(=O)O)cc3)ccc21,-4.79%,1.6%,inactive,3.78%,-4.98%,inactive,,,,
C=C(C)[C@H]1CC[C@]2(C(=O)O)CC[C@]3(C)C(CCC4[C@@]5(C)CCC(=O)C(C)(C)C5CC[C@]43C)C12 (stereo partly drawn),-18.5%,,inactive,-14.2%,-1.29%,inactive [at 17.4 µM],,,,7.09 µM (active)
COC(=O)C1=COC(OC2OC(CO)C(O)C(O)C2O)C2C(C)C(OC(=O)/C=C/c3ccc(O)cc3)C(O)C12 (stereo not drawn),0.486%,-0.112%,inactive,1.09%,-1.55%,inactive [at 17.4 µM],,,,
CCN1CCN(C(=O)N[C@@H](C(=O)N[C@@H]2C(=O)N3[C@@H]2SC(C)(C)[C@@H]3C(=O)O)c2ccccc2)C(=O)C1=O,-7%,-6.17%,inactive,,,inactive,,inactive,inactive,
OCC1OC(Oc2cc(O)cc(/C=C/c3ccc(OC4OC(CO)C(O)C(O)C4O)cc3O)c2)C(O)C(O)C1O (stereo not drawn),,3.22%,inactive,5.55%,0.921%,inactive [at 17.4 µM],inactive,,,
C/C=C(\C)C(=O)OC[C@H]1O[C@H](O[C@H]2O[C@H](CO)[C@@H](O)[C@H](O)[C@H]2O[C@@H]2O[C@H](CO)[C@@H](O)[C@H](O)[C@H]2O)[C@H](O[C@@H]2O[C@H](CO)[C@@H](O)[C@H](O)[C@H]2O)[C@@H](O)[C@@H]1O,0.965%,-1.76%,inactive,,,inactive [at 17.4 µM],,inactive,inactive,
C/C(=C\CCC(C)CCO)C(=O)OC[C@H]1O[C@@H](O[C@@H]2OC=C(C(=O)O)[C@H]3CC[C@](C)(O)[C@@H]23)C(O)[C@@H](O)C1O (stereo partly drawn),3.02%,4.12%,inactive,,,inactive [at 17.4 µM],,inactive,inactive,
C[C@]1(O)CC[C@@H]2C(C(=O)O)=CO[C@@H](O[C@@H]3O[C@H](CO)[C@@H](O)[C@H](O)[C@H]3O)[C@@H]21,-9.18%,-5.73%,inactive,0.108%,1.11%,inactive,,,,
CC1OC(O[C@@H]2[C@H](O)[C@@H](OC3OC(CO)C(O)C(O)C3O)[C@H](OC(=O)[C@]34CCC(C)(C)C[C@H]3C3=CCC5[C@@]6(C)CC[C@H](O[C@@H]7O[C@H](C(=O)O)[C@@H](O)[C@H](O[C@@H]8OC[C@@H](O)[C@H](O)[C@H]8O)[C@H]7O[C@@H]7O[C@H](CO)[C@H](O)[C@H](O)[C@H]7O)[C@@](C)(C=O)C6CC[C@@]5(C)[C@]3(C)C[C@H]4O)O[C@@H]2C)C(O)C(O)C1OC1OCC(O)C(O)C1O (stereo partly drawn),-3.77%,-1.1%,inactive,,,inactive [at 4.96 µM],,inactive,inactive,
CC1CC(O)/C=C/C(O)/C=C\C(=O)O1 (stereo not drawn),0.731%,-11.1%,inactive,,,inactive [at 92 µM],,inactive,inactive,
Cc1cn(-c2cc(NC(=O)c3ccc(C)c(Nc4nccc(-c5cnccn5)n4)c3)cc(C(F)(F)F)c2)cn1,-3.34%,-20.5%,inactive,-2.9%,,inactive,,,inactive,
COC(=O)/C=C/c1ccc(O[C@@H]2O[C@H](CO)[C@@H](O)[C@H](O)[C@H]2O)cc1,-1.55%,-5.47%,inactive,2.42%,,inactive,,,inactive,
C/C=C/C=C/C1=C2C(=O)C3(C)C4C(C(=O)CC(O)/C=C/C)=C(O1)C1(C)C2C2(C)OC1(O)C4(C)OC23O (stereo not drawn),,-2.55%,inactive,3.96%,,inactive [at 17.4 µM],inactive,,inactive,
COC(=O)C1=COC(OC2OC(CO)C(O)C(O)C2O)C2C(COC(=O)/C=C/c3ccc(O)c(O)c3)C(O)C(O)C12 (stereo not drawn),,0.488%,inactive,,2.28%,inactive [at 17.4 µM],inactive,inactive,,
C[C@@H]1O[C@@H](O[C@H]2[C@H](O[C@H]3[C@H](O[C@H]4CC[C@@]5(C)C(CC[C@]6(C)C5CC=C5[C@@H]7CC(C)(C)C[C@@H](O)[C@]7(C)CC[C@]56C)C4(C)C)O[C@H](C(=O)O)[C@@H](O)[C@@H]3O)O[C@H](C(=O)O)[C@H](O)[C@@H]2O)[C@H](O)[C@H](O)[C@H]1O (stereo partly drawn),-7.66%,-8.11%,inactive,,0.708%,inactive [at 9.27 µM],,inactive,,
